Values joined by “and” are separate entries in the source; they are usually repeats but may differ in a detail not shown here. Identical values can stand only once.
Target: C-X-C chemokine receptor type 6 (Homo sapiens) (UniProt O00574)
Test: apelin receptor (APJ) antagonists, SAR follow-up, counter-screen for CXCR6 antagonist project, cell-based, beta-arrestin, DiscoveRx, panel, CHO-K1 (AID 651598)
Conditions: CHO-K1 PathHunter beta-arrestin luminescence, antagonist mode; run 3, at 80 µM (top of the series)

Chain of C-X-C chemokine receptor type 6 (Homo sapiens) (O00574 whole entry, looked up): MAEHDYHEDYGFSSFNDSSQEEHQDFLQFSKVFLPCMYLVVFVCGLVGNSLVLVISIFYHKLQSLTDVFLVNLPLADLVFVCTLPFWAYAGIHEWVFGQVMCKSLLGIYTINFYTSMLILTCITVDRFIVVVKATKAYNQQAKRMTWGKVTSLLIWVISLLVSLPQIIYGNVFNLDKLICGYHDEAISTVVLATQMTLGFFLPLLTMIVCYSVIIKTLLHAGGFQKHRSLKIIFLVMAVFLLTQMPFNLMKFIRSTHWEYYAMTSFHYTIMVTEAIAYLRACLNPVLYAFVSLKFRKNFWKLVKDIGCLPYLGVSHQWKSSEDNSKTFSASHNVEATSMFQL

Row | SMILES | inhibition
1 | COc1cc(C(=O)NC2CC3CCCC(C2)N3CC(=O)Nc2ccccc2)cc(OC)c1OC (stereo not drawn) | 91% and 42.4% and 18.6%
2 | COc1cc(C(=O)NC2CC3CCC(C2)N3CC(=O)Nc2ccccc2)cc(OC)c1OC (stereo not drawn) | 56.5% and 4.53%
3 | COc1cc(C(=O)NC2CCN(CC(=O)Nc3ccccc3)CC2)cc(OC)c1OC | 6.56%
